Records with an inconclusive call do not appear. Entries that show only a call come without a potency. The source made the active and inactive calls. The call rests on the fitted dose curve; in most records, active means well fitted curve in the direction sought with a large enough effect; inconclusive means small, poorly fitted or top-dose-only effect, or another doubt; inactive means no such curve, though single readings can be large; an effect the other way counts as inactive or inconclusive.
Test system: not listed separately
Assay: Primary fluorescence-based thiol-reactive (MSTI) qHTS assay for identification of artifact compounds. (AID 1845221);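 further: thiol-reactive compounds lower the probe fluorescence signal; nearly all actives have a fitted effect of over 65% in size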
Details: MSTI thiol-reactivity probe, 1 h; series mostly up to 53.8 µM
Procedure, shortened: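 Curve-fitted percent inhibition (4-parameter Hill) derived from fluorescence, Ex 525/Em 598 nm, scaled with Acetyl-MSTI and MSTI; 1 h incubation at room temperature.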
With `CC(C)Nc1cc(C(F)(F)F)cc2nc(NC(=O)c3cccnc3)nn12` the Potency was “inactive”. With `COc1ccc(-c2cc3c(C)nc(N)nc3n(C3CCC(OCCO)CC3)c2=O)cn1` (centres undefined) the Potency was “inactive”. With `NCC(=O)Nc1ccc(-n2nc(C(F)(F)F)cc2-c2ccc3c(ccc4ccccc43)c2)cc1` the Potency was “inactive”. In the case of `COc1cc2c(Oc3ccc(NC(=O)C4(C(=O)Nc5ccc(F)cc5)CC4)cc3F)ccnc2cc1OCCCN1CCOCC1`, the Potency is reported as “inactive”. For `CC(=O)Nc1sc2c(c1-c1nc3ccccc3s1)CNC2`, the Potency was “inactive”. For `CC[C@@H]1C(=O)N(C)c2cnc(Nc3ccc(C(=O)NC4CCC(N5CCN(CC6CC6)CC5)CC4)cc3OC)nc2N1C(C)C` (some centres undefined), the Potency was “inactive”. In the case of `CCCCOc1c(C(=O)c2c(F)cc(C)cc2F)cnc2n[nH]cc12`, the Potency is reported as “inactive”. In the case of `COc1cc(C)c(Sc2cnc(NC(=O)c3ccc(CNC(C)C(C)C)cc3)s2)cc1C(=O)N1CCN(C(C)=O)CC1` (centres undefined), the Potency is reported as “inactive”.

Test system: Nanoluciferase (engineered Oplophorus gracilirostris luciferase)
Assay: Primary Nanoluciferase (NLuc) qHTS assay for identification of artifact compounds. (AID 1845222)
Details: NLuc-conditioned medium, Nano-Glo luminescence, 5 min; series mostly up to 54.1 µM
Procedure, shortened: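 Compounds are pinned into diluted (1:55) conditioned medium of NLuc-expressing S16 cells and held 15 min at room temperature protected from light. Nano-Glo substrate follows, and luminescence is read 5 min later.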
For `CC(C)Nc1cc(C(F)(F)F)cc2nc(NC(=O)c3cccnc3)nn12`, the Potency was “inactive”. In the case of `Cc1cn(-c2cc(NC(=O)c3ccc(C)c(Nc4nccc(-c5cccnc5)n4)c3)cc(C(F)(F)F)c2)cn1`, the Potency is reported as “inactive”. In the case of `c1nc2nc(Nc3ccc(N4CCOCC4)cc3)nc(NC3CCCCC3)c2[nH]1`, the Potency is reported as “inactive”. With `Cc1c(Cn2c(C)nc3c(C(=O)O)cc(N4CCOCC4)cc32)cccc1C(F)(F)F` the Potency was “inactive”. For `COc1ccc(-c2cc3c(C)nc(N)nc3n(C3CCC(OCCO)CC3)c2=O)cn1` (centres undefined), the Potency was “inactive”. For `CCCCCN(CCC12CC3CC(CC(C3)C1)C2)C(=O)NCCCc1ccncc1`, the Potency was “inactive”. In the case of `COC(=O)Nc1ccc(-c2nc(N3CCOCC3)c3cnn(C4CCN(Cc5cccnc5)CC4)c3n2)cc1`, the Potency is reported as “inactive”. For `Cc1cnc(Nc2ccc(F)cc2Cl)nc1-c1c[nH]c(C(=O)N[C@H](CO)c2cccc(Cl)c2)c1`, the Potency was “inactive”. With `NCC(=O)Nc1ccc(-n2nc(C(F)(F)F)cc2-c2ccc3c(ccc4ccccc43)c2)cc1` the Potency was “inactive”. With `Cc1cn2cc(C(=O)N(C)CCO)cc(N[C@@H]3CCOc4cccc(C)c43)c2n1` the Potency was “inactive”. For `CCc1c2c(nc3ccc(O)cc13)-c1cc3c(c(=O)n1C2)COC(=O)[C@]3(O)CC`, the Potency was “inactive”. In the case of `Nc1nc(Nc2ccc(S(N)(=O)=O)cc2)nn1C(=O)c1c(F)cccc1F`, the Potency is reported as “inactive”. In the case of `N#CCNC(=O)c1ccc(-c2ccnc(Nc3ccc(N4CCOCC4)cc3)n2)cc1`, the Potency is reported as “inactive”. In the case of `CC(=O)Nc1nc(C)c(-c2ccc(Cl)c(S(=O)(=O)NCCO)c2)s1`, the Potency is reported as “inactive”. With `Clc1ccc2ncc(-c3cccc(NC4CNC4)n3)n2c1` the Potency was “inactive”. With `COC(=O)Nc1nc2ccc(C(=O)c3ccc(F)cc3)cc2[nH]1` the Potency was “inactive”. With `COc1cc2c(Oc3ccc(NC(=O)C4(C(=O)Nc5ccc(F)cc5)CC4)cc3F)ccnc2cc1OCCCN1CCOCC1` the Potency was “inactive”. With `Cc1cc(Nc2cc(CN3CCOCC3)c3nc(C)c(Cc4ccc(Cl)cc4F)n3n2)n[nH]1` the Potency was “inactive”. For `CNc1nccc(-c2cccnc2Oc2cc(C(=O)Nc3cccc(C(F)(F)F)c3)ccc2C)n1`, the Potency was “inactive”. In the case of `CC(C)c1nn(-c2c(Cl)cccc2Cl)c2nc(Cc3ccc(OCCO)cc3)[nH]c(=O)c12`, the Potency is reported as “inactive”. For `CC1(O)CC(c2nc(-c3ccc4ccc(-c5ccccc5)nc4c3)c3c(N)nccn23)C1` (centres undefined), the Potency was “inactive”. For `CC(=O)Nc1sc2c(c1-c1nc3ccccc3s1)CNC2`, the Potency was “inactive”. In the case of `Cn1c2ccccc2c2c3c(c4c5ccccc5n(CCC#N)c4c21)CNC3=O`, the Potency is reported as “inactive”. In the case of `Clc1cccc(-c2nnnn2Cc2cccnc2)c1Cl`, the Potency is reported as “inactive”. For `CC[C@@H]1C(=O)N(C)c2cnc(Nc3ccc(C(=O)NC4CCC(N5CCN(CC6CC6)CC5)CC4)cc3OC)nc2N1C(C)C` (some centres undefined), the Potency was “inactive”. With `COc1cc2c(Oc3ccc4[nH]c(C)cc4c3F)ncnc2cc1OCCCN1CCCC1` the Potency was “inactive”. In the case of `CC(C)(C)c1cc(NC(=O)Nc2ccc(-c3cn4c(n3)sc3cc(OCCN5CCOCC5)ccc34)cc2)no1`, the Potency is reported as “inactive”. For `C=CC(=O)N1CCC[C@@H](n2nc(-c3ccc(Oc4ccccc4)cc3)c3c(N)ncnc32)C1`, the Potency was “inactive”. In the case of `CC(C)c1cnn2c(NCc3ccccc3)cc(N[C@@H](CO)[C@H](O)CO)nc12`, the Potency is reported as “inactive”. For `COc1cccc2nc(-c3cccs3)nc(NN3C(=O)C=C(C)C3=O)c12`, the Potency was “inactive”. In the case of `Cc1nc(N)ncc1-c1nc(N2CCOCC2)c2sc(C(C)(C)O)cc2n1`, the Potency is reported as “inactive”.
